TEAD-YAP block = TEAD-YAP interaction inhibition; HEK-TIYL cells, TEAD-Gal4/YAP UAS-luciferase luminescence; inhibition, % at 9.12 µM; 640,000 tested, 1.4% active; in the data active = inhibition above about 32%;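 also: 0% = median of test compound wells and 100% = reference inhibitor wells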
GPR151 ag = human GPR151 activation | Q8TDV0 | PathHunter beta-arrestin GPR151 cells, luminescence | activation, % at 11.2 µM | 650,000 tested, 1% active; in the data active = activation above about 4.9%;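 also: 0% = median of compound wells and 100% = cells with positive control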
FBW7 act = activators of human E3 ligase FBW7. Q969H0. AlphaScreen FBW7–phospho-cyclin E peptide binding, activator screen. normalized activity (activation), % at 26.1 µM. 650,000 tested, 0.13% active; in the data active = normalized activity above about 1.9%;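 also: purified mutant Fbw7 with reduced substrate affinity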
MITF primary = inhibitors of human MITF. O75030. AlphaScreen MITF homodimerization, bead proximity signal. inhibition, % at 2.6 µM. 650,000 tested, 0.91% active; in the data active = inhibition above about 50%;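 also: 0% = vehicle wells with protein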
GPR151 conf act = human GPR151 activation, confirmation screen; activation, % at 11.2 µM; 6,700 tested, under 10 active; shares compounds with GPR151 ag; GPR151 PathHunter beta-arrestin cells, luminescence, 90 min; % of EA-reagent control over plate median;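 active = mean percent activation across replicates above the confirmation screen cutoff of 4.91%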
GPR119 counter = activates human GPR119 in a GPR151 counter-screen | shares compounds with GPR151 ag | GPR119 PathHunter beta-arrestin cells, luminescence, 90 min; 0 = compound-well median, 100 = enzyme-acceptor control | activation, % at 11.2 µM | 6,700 tested, 0.3% active | AID 1508611;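 active = mean percent activation in the counterscreen above 29.09%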;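 also: counterscreen on off-target GPR119 to flag nonselective hits from the GPR151 activator screen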
* = called active by the depositor; ! = a repeat was not active. An excerpt weighted towards active compounds, which were near 3.5% of everything screened.

`CC(=O)Nc1cccc(-c2csc(Nc3ccc(C)cc3)n2)c1` gave TEAD-YAP block -71, GPR151 ag 10*, FBW7 act 0, MITF primary -6, GPR151 conf act 0 and GPR119 counter 11.
For COc1cccc(/C=N/NC(=O)c2ccc(-n3c(C)ccc3C)cc2O)c1O the results were TEAD-YAP block -32, GPR151 ag 5.4*, FBW7 act -1, MITF primary 64*, GPR151 conf act -1 and GPR119 counter -11.
For CCCCCCCC1=NN2C(=N)/C(=C/c3ccc(-c4ccccc4[N+](=O)[O-])o3)C(=O)N=C2S1 the results were TEAD-YAP block -1, GPR151 ag 5.6*, FBW7 act 1, MITF primary 5, GPR151 conf act 0 and GPR119 counter 8.
`CC(C)C(C)NC(=O)CSc1nnc(COc2ccccc2Cl)o1` (stereo not given) gave TEAD-YAP block 10, GPR151 ag 7.7*, FBW7 act 0, MITF primary 8, GPR151 conf act -1 and GPR119 counter -3.
COc1ccc(/C=N\NC(=O)c2cnccn2)cc1OCc1ccccc1 was read as TEAD-YAP block 5, GPR151 ag 5.8*, FBW7 act 0, MITF primary 12, GPR151 conf act 0 and GPR119 counter 17.
`N#CCSc1nc2sc3c(c2c(=O)n1-c1ccccc1)CCCC3` gave TEAD-YAP block 0, GPR151 ag -1, FBW7 act 0 and MITF primary 3.
For C#CCN1CCc2cc(OC)c(OC)cc2C1C (stereo not given) the results were TEAD-YAP block -10, GPR151 ag 6.4*, FBW7 act 0, MITF primary -10, GPR151 conf act 2 and GPR119 counter 4.
Screening CC1(C)Oc2ccc(C(=O)N3CCCCCC3)cc2N(CC(=O)NCc2ccccc2)C1=O returned TEAD-YAP block -5, GPR151 ag 1, FBW7 act 0 and MITF primary -10.
`COc1ccc(C)cc1N(C)C(=O)CCNC(=O)Cn1cnc2ccccc2c1=O` gave TEAD-YAP block 9, GPR151 ag -1, FBW7 act 0 and MITF primary 7.
For Oc1c(CN2CCN(c3cccc(Cl)c3)CC2)cc(Cl)c2cccnc12 the results were TEAD-YAP block 7, GPR151 ag 0, FBW7 act -1 and MITF primary 8.
For CCCn1c(=O)c2c(nc3n(-c4ccc(OC)cc4OC)c(C)cn23)n(C)c1=O the results were TEAD-YAP block -1, GPR151 ag -1, FBW7 act 0 and MITF primary -11.
O=C(NCC1CCCN1S(=O)(=O)c1ccccc1)C(=O)NC1CCCCC1 (stereo not given) was read as TEAD-YAP block -7, GPR151 ag 21*, FBW7 act 0, MITF primary -9, GPR151 conf act 0 and GPR119 counter -7.
CC(=O)N1CCN(Cc2ccc3c(c2)CN(C(=O)c2ccnc(Cl)c2)CCO3)CC1 was read as TEAD-YAP block 1, GPR151 ag 1, FBW7 act 1 and MITF primary 15.
CCCn1nnnc1SCC(=O)Nc1cccc(NC(C)=O)c1 was read as TEAD-YAP block -3, GPR151 ag 5.2*, FBW7 act 0, MITF primary -8, GPR151 conf act 2 and GPR119 counter 7.
c1ccc(C(c2ccccc2)N2CCN(Cc3nnnn3Cc3cccs3)CC2)cc1 was read as TEAD-YAP block -13, GPR151 ag -1, FBW7 act 1 and MITF primary 16.
`FC1(F)C(F)(F)C(F)(F)C2(F)C(F)(F)C(F)(F)C(F)(F)C(F)(F)C2(F)C1(F)F` (stereo not given) gave TEAD-YAP block 3, GPR151 ag 5.1*, FBW7 act 0, MITF primary 1, GPR151 conf act 0 and GPR119 counter -6.
Screening O=C(O)CN(CCN(CC(=O)O)CC(=O)O)CCN(CC(=O)O)CC(=O)O returned TEAD-YAP block 6, GPR151 ag 8.1*!, FBW7 act 0, MITF primary 41, GPR151 conf act 1 and GPR119 counter 10.
COc1ccc(CCNSc2ccccc2[N+](=O)[O-])cc1OC was read as TEAD-YAP block 1, GPR151 ag 0, FBW7 act 0 and MITF primary -2.
Screening CN1CCN(C(=O)c2ccc(-c3nccc(NCc4cccc(C(F)(F)F)c4)n3)cc2)CC1 returned TEAD-YAP block 8, GPR151 ag 0, FBW7 act 0 and MITF primary -1.
Screening Cc1ccccc1C(=O)NC(=S)Nc1ccc(Cc2ccncc2)cc1 returned TEAD-YAP block 8, GPR151 ag 19*, FBW7 act 0, MITF primary 19, GPR151 conf act 0 and GPR119 counter -16.
For CCOC(=O)C1CCN(c2c(Nc3ccc(C)c(F)c3)c(=O)c2=O)CC1 the results were TEAD-YAP block -10, GPR151 ag 0, FBW7 act 0 and MITF primary -1.
For O=C(NC(=S)N1CCOCC1)c1cc(-c2ccco2)nc2ccccc12 the results were TEAD-YAP block 3, GPR151 ag 3, FBW7 act 0 and MITF primary -4.
CC1=NN(c2ccc(Br)cc2)C(=O)/C1=C\c1ccc(O)c(O)c1 was read as TEAD-YAP block 4, GPR151 ag 0, FBW7 act 0 and MITF primary 24.
`Cc1cc(NC(=O)c2ccccc2)ccc1-c1cc2ccccc2oc1=O` gave TEAD-YAP block -1, GPR151 ag -2, FBW7 act 1 and MITF primary 6.
Screening CC(C)Oc1ccc(/C=C2/SC(N3CCOCC3)=NC2=O)cc1 returned TEAD-YAP block -17, GPR151 ag 7.0*, FBW7 act 0, MITF primary 17, GPR151 conf act 1 and GPR119 counter 11.
COc1ccc([N+](=O)[O-])cc1NC(=O)COC(=O)CC(c1ccccc1)c1ccccc1 was read as TEAD-YAP block -8, GPR151 ag 5.2*, FBW7 act 0, MITF primary 4, GPR151 conf act 0 and GPR119 counter -4.
O=C(Cn1nnnc1CN1CCCCCC1)N1CCC[C@H]1CO was read as TEAD-YAP block -1, GPR151 ag 0, FBW7 act 0 and MITF primary -13.
For CCc1cccc(C)c1NC(=O)COc1ccc(C)cc1 the results were TEAD-YAP block 11, GPR151 ag 2, FBW7 act 0 and MITF primary -5.
CC(Oc1c(Cl)cccc1Cl)C1=NCCN1 (stereo not given) was read as TEAD-YAP block 7, GPR151 ag 4.9*!, FBW7 act 1, MITF primary -1, GPR151 conf act 0 and GPR119 counter 2.
Fc1ccc(-c2nnc3sc(CN4CCc5ccccc5C4)cn23)cc1 was read as TEAD-YAP block 1, GPR151 ag 0, FBW7 act 0 and MITF primary 15.
For Cc1cc(C)c2c3c(sc2n1)C(=O)N(c1ccc(F)cc1)CC(=O)N3 the results were TEAD-YAP block 2, GPR151 ag 5.6*, FBW7 act 0, MITF primary 4, GPR151 conf act 0 and GPR119 counter -1.
